Screens: PubChem, National Center for Advancing Translational Sciences (NCATS)
Hits are enriched below; roughly 0.85% of the tested compounds scored in any of these assays.
Six1-Eya2 inh – Six1/Eya2 interaction inhibition; Q15475+O00167; AlphaScreen GST-Six1/His-Eya2 binding, biochemical; active compounds read low; activity change, % (test concentration not listed); actives 0.56% (n = 360,000); AID 651725; further: on the % scale 0 is the no-effect control and ±100 the full control effect
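Six1/Eya2 binding was read as AlphaScreen signal after compounds were pinned into GST-Six1 plus His-tagged Eya2 (5X stock 250/500 nM) in pH 8.0 Tris/NaCl/TCEP buffer, beads added, then incubated 1 h, 37 C, dark.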
Chronic BCR inh – inhibitors of chronic active B-cell receptor signaling | ABC-DLBCL IkBa-CBG/CBR reporter, luminescence ratio, 4 h | Potency, µM (doses to about 46.1 µM), inactives show at the highest dose activity change, negative = inhibition, hits mostly inhibitors | actives 0.05% (n = 340,000) | AID 493014; active means well fitted inhibition curve with a large enough effect in the signal ratio, with a control signal flat, not every such curve was filed as active; inconclusive means small, poorly fitted or top-dose-only effect, or effect the other way, or a change in a side signal; the % refers to the signal ratio;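 further: potency means the concentration at half of the fitted maximal effect; plate controls were basal doxycycline-induced cells for no effect and cells given 10 µM MG132 for full effect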
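Compounds up to 46 uM were incubated four hours with TMD8 cells whose green CBG68 luciferase is fused to IkappaBalpha; red CBR luminescence normalised the signal, and concentration-effect curves were fitted to fusion, red and ratio data.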
S-ASM inh – blocks human secretory acid sphingomyelinase; P17405; Potency, µM (series often up to 57.5 µM), without a hit: at the highest dose activity change, negative = inhibition, most hits filed as inhibitors; actives 0.006% (n = 340,000); AID 504937; placental ASM, HMU-PC fluorogenic substrate, 60 min; active means well fitted inhibition curve with a large enough effect; inconclusive means small, poorly fitted or top-dose-only effect; inactive means no such curve, though single readings can be large or run the other way; further: potency means the concentration at half of the fitted maximal effect
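qHTS format. ASM enzyme prepared from human placenta hydrolyses the fluorogenic substrate HMU-PC0 (9 uM final) over 60 min at 37 °C after a 10 min compound preincubation.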
CtBP-E1A inh – blocks the CtBP interaction with E1A; actives 0.49% (n = 340,000); AlphaScreen GST-E1A/His-CtBP binding, 1536-well; active compounds read low; activity change, % (test concentration not listed); further: on the % scale 0 is the no-effect control and ±100 the full control effect
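Homogeneous bead-based format: GST-tagged E1A captured on glutathione donor beads, His-tagged CtBP on nickel acceptor beads; compounds precede bead addition by 2 h at 37 °C.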
TSHR antag – human thyrotropin receptor antagonism | P16473 | TSHR-expressing cells, TSH-stimulated cAMP HTRF, 2 h; active compounds read low | activity change, negative = inhibition, % at 11.5 µM | actives 0.2% (n = 330,000) | AID 504810;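 active means activity change below a set negative limit, meaning inhibition stronger than a set level, cut at about -70% in these data; inconclusive means activity change between two set negative limits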; further: on the % scale 0 is the no-effect control and ±100 the full control effect
Target sequence (P16473 whole entry, looked up): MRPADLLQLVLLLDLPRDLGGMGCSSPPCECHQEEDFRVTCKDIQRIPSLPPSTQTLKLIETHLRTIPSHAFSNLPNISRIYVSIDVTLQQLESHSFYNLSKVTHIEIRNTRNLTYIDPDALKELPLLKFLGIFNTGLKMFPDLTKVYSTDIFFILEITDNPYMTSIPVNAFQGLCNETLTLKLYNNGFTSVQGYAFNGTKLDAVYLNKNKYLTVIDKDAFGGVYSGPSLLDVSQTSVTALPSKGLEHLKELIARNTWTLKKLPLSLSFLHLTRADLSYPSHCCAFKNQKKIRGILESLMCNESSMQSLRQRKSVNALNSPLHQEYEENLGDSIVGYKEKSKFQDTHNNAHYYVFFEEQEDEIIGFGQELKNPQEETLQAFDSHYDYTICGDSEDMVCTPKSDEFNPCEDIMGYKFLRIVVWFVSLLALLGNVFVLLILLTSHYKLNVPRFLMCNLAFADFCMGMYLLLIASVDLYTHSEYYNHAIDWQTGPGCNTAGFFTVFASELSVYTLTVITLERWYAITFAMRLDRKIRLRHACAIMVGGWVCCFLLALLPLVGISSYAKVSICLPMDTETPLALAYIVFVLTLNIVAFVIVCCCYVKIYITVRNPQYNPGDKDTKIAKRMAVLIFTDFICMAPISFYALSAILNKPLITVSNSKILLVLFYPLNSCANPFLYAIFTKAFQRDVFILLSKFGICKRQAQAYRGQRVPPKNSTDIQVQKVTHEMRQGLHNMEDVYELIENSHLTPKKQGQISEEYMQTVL
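Cell-based HTRF cAMP assay; TSHR cells + compound, TSH EC80 (4nM final), 2 h, 37 deg C. Lysis with anti-cAMP cryptate and cAMP-d2, 30 min RT, read 665/620 nm.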
An asterisk follows results filed as active; i = inactive; ? = inconclusive; . = no result shown; [ ] = dose if it differs, or a comment. Unless noted, no stated cut-off is given here; in the data, active means activity change below about -65%; inconclusive means mostly about -30% to -63%; inactive means weaker than that.

SMILES	Six1-Eya2 inh	Chronic BCR inh	S-ASM inh	CtBP-E1A inh	TSHR antag
NC(=S)n1[nH]c(-c2ccc([N+](=O)[O-])cc2)c(N=Nc2ccc(Cl)cc2)c1=O	-14	10µM*	-3%	-3	-27
CSCC[C@H](NC(=O)OC(C)(C)C)C(=O)N/N=C/c1cccc2cccnc12	?	?	-4%	-75*	5
O=C(O)c1cccc(NC2=C(Cl)C(=O)c3ccccc3C2=O)c1	-16	?	-4%	-22	-83*
Cc1cc(Cl)c2ccc3ccccc3c2n1	15	15%	2%	12	0
COC(=O)c1cccc(/C=N/NC(N)=S)c1O	-66*	-11%	i	.	-1
O=C(CNCc1ccccn1)N1CCc2ccccc2C1	-89*	?	10%	-95*	-1
CN(C(=O)c1ccc2c(c1)N(Cc1cccc(Cl)c1)C(=O)c1ccccc1S2(=O)=O)C1CCCCC1	.	12%	.	.	.
COc1ccc(Cl)cc1NC(=O)c1cc(S(=O)(=O)NC2CCCCCC2)ccc1F	.	0%	.	.	.
COC(=O)c1ccc(NC(=O)CC2C(=O)N(c3ccccc3)C(=O)N2Cc2cccs2)cc1 (stereo not drawn)	.	6%	.	.	.
COc1ccc(C(=O)Oc2c(CN3CCOCC3)cc(Cl)c3cccnc23)cc1	?	?	2%	-65*	-4
CCOC(=O)c1c(/C=N/Nc2ccccc2)c2sc(C)cc2n1C	.	?	.	.	33
Cc1ccccc1NC1=C/C(=N\S(=O)(=O)c2ccc(C(=O)O)cc2)c2ccccc2C1=O	-23	?	6%	?	?
COc1ccccc1CNC(=O)c1cc(Sc2cccc(Cl)c2)nc2ccccc12	.	0%	.	.	.
O=C1C=CC(=O)c2c(O)c(N3CCN(CCOCCO)CC3)c(Br)c(O)c21	-69*	.	-2%	-26	.
CCCCN(C)S(=O)(=O)c1cc(-c2nnc3c4ccccc4c(C)nn23)ccc1C	.	9%	.	.	.
CSc1ncccc1C(=O)N1CCN(S(=O)(=O)c2cc(C)ccc2C)CC1	-4	-2%	0%	3	4
CCC(=O)NC(c1cccc([N+](=O)[O-])c1)c1c(OC(C)=O)ccc2ccccc12 (stereo not drawn)	-10	-8%	-3%	-3	4
CCCC(=O)NC(c1ccc2c(c1)OCO2)c1cc(Cl)c2cccnc2c1O (stereo not drawn)	-77*	0%	0%	-78*	7
O=C(NCCCN1CCOCC1)C(=O)N/N=C/c1ccccc1O	-75*	2%	3%	?	-3
Cc1ccc(C(NC(=O)C(C)C)c2cc([N+](=O)[O-])c3cccnc3c2O)cc1 (stereo not drawn)	-88*	-1%	-5%	-96*	-35
CCc1ccc(NC(=O)c2ccc(F)c(S(=O)(=O)N3CCN(c4cc(C)ccc4C)CC3)c2)cc1	.	12%	.	.	.
CCN(CC)S(=O)(=O)c1ccc(NC(=O)COC(=O)CNS(=O)(=O)/C=C/c2ccccc2)cc1	-14	?	-8%	-81*	34
O=C(CCCCCn1c(=O)[nH]c2ccccc2c1=O)N1CCN(c2ccc(Cl)cc2)CC1	.	-13%	.	.	.
CSc1nnc(C)c(/C=C/Nc2ccc(F)cc2)n1	?	-21%	-5%	?	-2
Cc1nc2ccccc2c(=O)n1-c1ccc(NC(=O)c2ccccc2[N+](=O)[O-])cc1	.	-1%	.	.	.
SMILES	Six1-Eya2 inh	Chronic BCR inh	S-ASM inh	CtBP-E1A inh	TSHR antag
O=C(Nc1nc(-c2ccccc2)cs1)c1ccc(N2CCOCC2)c([N+](=O)[O-])c1	-28	?	?	-27	-101*
Cc1ccccc1NC1=C/C(=N\S(=O)(=O)c2cccs2)c2ccccc2C1=O	-84*	?	-9%	-85*	-50
CCOC(=O)c1c(C)[nH]c(C)c1S(=O)(=O)N(C)CC(=O)N1CCN(c2cccc(Cl)c2)CC1	.	2%	.	.	.
COc1cc(OC)cc(C(=O)N/N=C/c2ccc(OC)c(COc3ccc(F)cc3)c2)c1	-4	10µM*	-5%	-1	2
O=C(N/N=C/c1cc(Cl)ccc1O)c1ccncc1	-92*	-1%	0%	-95*	6
Cc1ccc(N2CC(NC(=O)C3CCCCC3)CC2=O)cc1C (stereo not drawn)	.	-8%	.	.	.
N=C1/C(=C\c2coc3ccc(O)cc3c2=O)C(=O)N=C2SC=CN12	-80*	?	-1%	-90*	-11
CCCCC1C(=O)CC[C@H]2[C@@H]1CC(=O)[C@@H]2C/C=C\CCCC(=O)O (stereo partly drawn)	6	21µM*	-4%	-8	-3
Cc1ccc(NC(=O)NNS(=O)(=O)c2ccc(Br)cc2)cc1	2	-1%	5%	-9	2
Cc1nnc(N2C(=O)c3oc4ccccc4c(=O)c3C2c2ccc(Cl)cc2)s1 (stereo not drawn)	.	3%	.	.	.
Cc1ccc(C)c(N2CCN(C(=O)CCCCCn3c(=O)[nH]c4ccccc4c3=O)CC2)c1	.	-9%	.	.	.
CCN(CCCNc1cc2c(c(N)c1S(=O)(=O)O)C(=O)c1ccccc1C2=O)c1ccccc1	-65*	.	.	-16	.
CCOc1ccccc1NC(=O)CSc1nc2ccccc2c2nc(CCn3cncc3C)nn12	.	-7%	.	.	.
CCc1cnc2c(c1SCc1c(F)cccc1Cl)c(=O)n(C)c(=O)n2C	.	0%	.	.	.
CCC(Sc1nc2ccccc2c2nc(CCn3c(C)nc4ccccc43)nn12)C(=O)Nc1ccc(F)cc1 (stereo not drawn)	.	0%	.	.	.
COc1cccc(C(=O)NC(=S)Nc2ccc(N3CCCC3)cc2)c1	-68*	?	-20%	?	-10
O=C(NC1CCCCC1)c1ccc2c(c1)N(Cc1cccc(Cl)c1)C(=O)c1ccccc1S2(=O)=O	.	5%	.	.	.
CC1CCN(C2=C(NS(=O)(=O)c3ccc(Cl)cc3)C(=O)c3ccccc3C2=O)CC1	-30	?	0%	?	4
C/C(=N\NC(=O)c1ccncc1)c1cc2ccccc2oc1=O	-80*	-6%	6%	-5	3
CCOC(=O)c1ccc(CN(Cc2ccc(F)cc2)S(=O)(=O)c2ccc(F)c(C(=O)Nc3ccc(Cl)cc3F)c2)cc1	.	0%	.	.	.
O=C1c2ccccc2C(=O)c2c(Nc3ccc(CCO)cc3)ccc(O)c21	-83*	-1%	-9%	.	-1
Cc1cc(C)cc(-n2cnc3cc(C(=O)NCCc4ccccc4)ccc32)c1	.	-1%	.	.	.
Cc1nc(SCC(=O)N2CCN(c3ccccc3)CC2)n[nH]1	0	7%	1%	0	-89*
O=C(CCc1ccccc1)NCC(=O)N/N=C/c1ccc(O)cc1O	-66*	?	62%	.	5
COc1ccc(-c2cc(-c3nc4ccccn4c3NCc3ccccc3)ccc2OC)cc1	-29	?	265%	?	-97*
Cc1cc(NC(=O)CCc2ccc(C)o2)no1	-77*	-2%	0%	-18	1
Cc1c(NC(=O)Nc2ccccc2Cl)c(=O)n(-c2ccccc2)n1C	-2	8%	-3%	-16	-80*
